Compounds without any hit were thinned out: in the full panel of roughly 83,000, 20% have a hit.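 Single-concentration screen, 48 h exposure, 96-well plates. Endpoint: percent growth. Below 10 = active.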 Values without a mark were called inactive. The source made the active and inactive calls.
Columns and labels:
Assay in all cases: NCI-60 one-dose screen, 48 h (100 = growth as untreated, 0 = no growth, -100 = all killed)
Settings in all cases: 10 µM unless noted
NCI-H23 lung = system: NCI-H23 lung
NCI-H322M lung = system: NCI-H322M lung
HOP-62 NSCLC = system: HOP-62 NSCLC
NCI-H460 lung = system: NCI-H460 lung
HOP-92 NSCLC = system: HOP-92 NSCLC
A549/ATCC NSCLC = system: A549/ATCC NSCLC
786-0 renal = system: 786-0 renal
COLO 205 colon = system: COLO 205 colon
DU-145 prostate = system: DU-145 prostate
K-562 leukemia = system: K-562 leukemia
MALME-3M melanoma = system: MALME-3M melanoma
MDA-MB-231 breast = system: MDA-MB-231 breast
RXF 393 renal = system: RXF 393 renal
SF-268 CNS = system: SF-268 CNS
SF-295 CNS = system: SF-295 CNS
SF-539 CNS = system: SF-539 CNS
UACC-257 melanoma = system: UACC-257 melanoma
M14 melanoma = system: M14 melanoma
HCT-15 colon = system: HCT-15 colon
NCI-H522 lung = system: NCI-H522 lung

| Compound | growth (NCI-H23 lung) | growth (NCI-H322M lung) | growth (HOP-62 NSCLC) | growth (NCI-H460 lung) | growth (HOP-92 NSCLC) | growth (A549/ATCC NSCLC) | growth (786-0 renal) | growth (COLO 205 colon) | growth (DU-145 prostate) | growth (K-562 leukemia) | growth (MALME-3M melanoma) | growth (MDA-MB-231 breast) | growth (RXF 393 renal) | growth (SF-268 CNS) | growth (SF-295 CNS) | growth (SF-539 CNS) | growth (UACC-257 melanoma) | growth (M14 melanoma) | growth (HCT-15 colon) | growth (NCI-H522 lung) |
| --- | --- | --- | --- | --- | --- | --- | --- | --- | --- | --- | --- | --- | --- | --- | --- | --- | --- | --- | --- | --- |
| CCN1CCN(C(=S)SCC(=O)Nc2nc3ccc(C)cc3s2)CC1 | 99.2% | 103% | 99.7% | 113% | 92.5% | 103% | 118% | 103% | 113% | 104% | 105% | 104% | 108% | 107% | 106% | 117% | 116% | 124% | 103% | – |
| CS(=O)(=O)Nc1ccc(C(=O)NC(C(=O)NO)c2ccc(-c3cccc(F)c3)cc2)cc1 (stereo unspecified) | 45.6% | 53.5% | 99.1% | 89.7% | -8.77% (active) | 103% | 72.8% | 109% | 83.5% | 90% | 92% | 42.1% | 106% | 47.3% | 93.7% | 92.6% | 101% | 85.3% | 91.5% | – |
| O=c1oc2ccc(F)cc2c(=O)n1-c1ccc(F)cc1F | 11.4% | 36.7% | 30.5% | 14.7% | -29% (active) | 15.2% | 73.1% | 93.9% | 28.3% | 15.7% | -6.02% (active) | 51.1% | 33.5% | 15% | 37.9% | 18.5% | 17.5% | 29% | 23.3% | – |
| COc1cc(/C=C2\CN(C)C/C(=C\c3cc(CN4CCOCC4)c(O)c(OC)c3)C2=O)cc(CN2CCOCC2)c1O | 37.3% | 67.5% | 68.9% | 15.2% | 93.2% | 56.8% | 76.6% | 45.2% | 28.5% | 29.1% | 65.6% | 69.5% | 78% | 56.9% | 77.1% | 34.8% | 71.2% | 66.4% | 64.8% | – |
| O=c1cc(-c2ccccc2)oc2cc(OCc3cn(Cc4ccc(F)cc4)nn3)cc(OCc3cn(Cc4ccc(F)cc4)nn3)c12 | 29.2% | 43.5% | 12.4% | 2.98% (active) | -18% (active) | 23.2% | 1.13% (active) | 68.4% | 40% | 45.5% | 15.2% | 9.1% (active) | -8.05% (active) | 21.8% | 38.9% | -10.5% (active) | 46.4% | 56.8% | 73.5% | – |
| O=C(Nc1ccc(N2CCNCC2)cc1)c1[nH]ncc1Nc1cc(C2CC2)ncn1 | 44.3% | 37.6% | 66.4% | 38.9% | 78.1% | 33.2% | 56.7% | 24% | 70.6% | 24.2% | 61.5% | 81.1% | 46.5% | 60% | 76.9% | 46.1% | 75.9% | 45.3% | 35.6% | – |
| COc1cccc2c1C=C1CCCCC3=Cc4c(OC)cccc4OC13O2 | 55.9% | 61.2% | 56.8% | 25.4% | 46.8% | 45.8% | 41.7% | 30.6% | 63.5% | 17.4% | 36.5% | 56.7% | 32.8% | 50.8% | 27.2% | 39.4% | 62.1% | 27.3% | 28.3% | – |
| COc1ccc(N)c(-c2cc3c(c4c2[nH]c2ccc(OC)cc24)CCCC3)c1 | 91.2% | 71.5% | 70.4% | 83.1% | 72.2% | 64.1% | 78.3% | 102% | 83.7% | 76.8% | 108% | 77.6% | 87.1% | 73.8% | 88.8% | 98% | 67.9% | 78.5% | 58.6% | – |
| COc1ccc2c(c1)C=C1CSCC3=Cc4cc(OC)ccc4OC13O2 | 18.7% | 49.2% | 38.2% | 6.88% (active) | 44.9% | – | 38.6% | 3.24% (active) | 17.7% | 11% | 45.2% | 16.4% | 5% (active) | 41.1% | 2.44% (active) | -25.4% (active) | 74.7% | 17.2% | 18.2% | 15.1% |
| NS(=O)(=O)c1ccc(CCN=C=S)cc1 | 32.7% | 85.2% | 101% | 56.7% | 23.4% | 71.5% | 20.8% | -36.7% (active) | 6.92% (active) | 5.24% (active) | 40.9% | 15.6% | -36.3% (active) | 53.3% | 105% | 37.2% | 24.7% | 12.6% | 0.368% (active) | – |
| COC(=O)/C(CCC=C(C)C)=C1\[C@@H](OC(C)=O)C[C@@]2(C)[C@H]1CC(=O)[C@H]1[C@@]3(C)CC[C@H](NCc4ccccc4)[C@@H](C)[C@@H]3CC[C@@]12C | 93.4% | 103% | 87.3% | 88.8% | 49.7% | 81.7% | 65.9% | 60% | 96.5% | 28.8% | 92.5% | 90.5% | 69.4% | 79.6% | 98.2% | 82.9% | 99.7% | 89.7% | 72.1% | – |
| O=C(CCc1nnc2sc(-c3ccc(Cl)cc3Cl)nn12)c1nc2ncccc2[nH]1 | -40.7% (active) | 11.7% | 2.87% (active) | -66.8% (active) | -62.1% (active) | 4.78% (active) | -31.5% (active) | -32.5% (active) | -7.95% (active) | 6.32% (active) | -47.6% (active) | -43.5% (active) | -93.1% (active) | 36.9% | -56.8% (active) | -21% (active) | -25.3% (active) | -14.2% (active) | -40.2% (active) | – |
| CCCCc1ccc(NS(=O)(=O)c2cc3c4c(c2)CCN4C(=O)CC3)cc1 | 21.2% | 32.7% | 8.96% (active) | 4.33% (active) | 3.41% (active) | 10.6% | -1.95% (active) | 14.5% | 16.4% | 7.56% (active) | 17.8% | 35.7% | 32.5% | 5.78% (active) | – | 7.3% (active) | 16.3% | -12.8% (active) | 32.6% | – |
| O=C(Nc1ccccc1O)c1ccc(Oc2cccc(C(=O)Nc3ccccc3O)c2)cc1 | 25.5% | 25.9% | 6.43% (active) | 1.59% (active) | 31.4% | 7.58% (active) | 3.76% (active) | 93.4% | 12.1% | -29.1% (active) | 13.6% | 32% | 26.6% | 0.105% (active) | -28.5% (active) | 7.4% (active) | 10.4% | -44.5% (active) | 32.2% | – |
| CCn1c(SCC(=O)Nc2cc(C(F)(F)F)ccc2Cl)nc2ccccc2c1=O | 70.9% | 78.8% | 64.2% | 28.6% | 9.17% (active) | 50.5% | 56.4% | 52.6% | 38.2% | -46.2% (active) | -15.6% (active) | -25.6% (active) | 44.4% | 32.6% | 67.3% | 69.1% | -32% (active) | -67% (active) | 36.7% | – |
| CC(C)CCOc1ccc(-c2n[nH]c(C(F)(F)F)c2-c2cncc(C#N)c2)c(O)c1 | -0.157% (active) | 12.4% | 5.79% (active) | 3.48% (active) | -27.9% (active) | – | 17.1% | 49% | 18% | – | -0.801% (active) | 1.43% (active) | – | 21.9% | 0.826% (active) | 25.2% | -14% (active) | 22.5% | 12% | -6.89% (active) |

From PubChem BioAssay (NCI)
